From PubChem BioAssay (NCATS)
Inconclusive results are not listed. The source holds several records for some structures; these can differ, active in one and inactive in another. Active and inactive are the calls of the source. Unless noted, calls follow the shape of the dose curve; as a rule, active = well fitted curve in either direction with a large enough effect (not every such curve was filed as active); inconclusive = small, poorly fitted or top-dose-only effect, or another doubt; inactive = flat fitted curve, though single readings scatter.

Columns and labels:
[1] = target: Lysosomal acid glucosylceramidase (Homo sapiens) (UniProt P04062); experiment: Glucocerebrosidase-p2 (AID 348; in the data active = potency below about 10 µM; also: potency is read from the fitted curve at half-maximal effect); settings: purified GBA, blue fluorogenic substrate, 40 min
Chain of Lysosomal acid glucosylceramidase (Homo sapiens) (P04062 whole entry, looked up): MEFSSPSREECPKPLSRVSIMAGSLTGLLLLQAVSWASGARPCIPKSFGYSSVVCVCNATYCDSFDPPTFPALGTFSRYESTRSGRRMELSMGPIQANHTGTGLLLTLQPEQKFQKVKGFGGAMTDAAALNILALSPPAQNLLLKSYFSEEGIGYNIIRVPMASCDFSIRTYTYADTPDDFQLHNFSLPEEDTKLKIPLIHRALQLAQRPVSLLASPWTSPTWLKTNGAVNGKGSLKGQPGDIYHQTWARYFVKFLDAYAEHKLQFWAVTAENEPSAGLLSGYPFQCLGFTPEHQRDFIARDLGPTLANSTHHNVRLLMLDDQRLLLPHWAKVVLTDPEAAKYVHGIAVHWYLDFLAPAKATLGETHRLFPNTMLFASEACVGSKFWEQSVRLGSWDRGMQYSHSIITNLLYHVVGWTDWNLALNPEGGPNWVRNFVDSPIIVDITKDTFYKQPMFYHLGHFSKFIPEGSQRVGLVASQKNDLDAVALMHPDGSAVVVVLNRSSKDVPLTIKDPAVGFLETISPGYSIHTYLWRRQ
How it was run: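 Normal human glucocerebrosidase (0.2 nM) with blue fluorogenic substrate (80 uM final) in citrate/phosphate pH 5.9 with 10mM sodium taurocholate, 0.01% tween-20; 40 min RT, NaOH/glycine stop; fluorescence Ex 365/Em 440; AC50 from a titration from 0.6 nM upwards.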

[2] = AP1 Signaling Pathway (AID 357); settings: ME-180 AP-1-bla reporter, EGF-induced, beta-lactamase ratio, 5 h; at 7.69 µM (top of the series) unless noted; also: % is scaled to controls: 0 for no effect and ±100 for the full control effect
How it was run: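 ME-180 cells with beta-lactamase reporter under AP-1 response element, stimulated with EC50 EGF; compounds tested in titration series, 5 h at 37 °C. CCF4 substrate added 2.5 h at room temperature; 460/530 nm emission ratio gave %activity and AC50.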

[3] = NFAT Signaling Pathway (AID 444); settings: Jurkat NFAT-bla M1, carbachol, beta-lactamase ratio, 5 h;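 also: carbachol stimulus at about its EC50 of 1 µM final; % is scaled to controls: 0 for no effect and ±100 for the full control effect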
How it was run: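 Read-out: CCF4 FRET ratio (460 nm/530 nm) after 1 h RT dye loading, used for %activity and AC50 from titration series. Cells: Jurkat NFAT-β-lactamase/M1 line, treated with compound plus 1 uM carbachol for 5 h, 37 °C.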

[4] = Stat Signaling Pathway (AID 446); settings: ME-180 (cervical carcinoma) SIE beta-lactamase reporter, IL-6 stimulated, 5 h;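 also: ME-180 cervical cancer cells given 40 pM IL-6 alongside compound; SIE-controlled beta-lactamase reporter measured as 460/530 nm FRET emission ratio; % is scaled to controls: 0 for no effect and ±100 for the full control effect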
How it was run: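 Compound effects on IL-6-induced STAT reporter activity were measured in ME-180 cells. After overnight culture, cells were co-treated with 40 pM IL-6 for 5 hrs before beta-lactamase substrate loading at room temperature.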

[5] = target: Glucocorticoid receptor (Homo sapiens) (UniProt P04150); experiment: GR-EFC Redistribution (AID 451; calls by dose curve; also: potency is read from the fitted curve at half-maximal effect); settings: CHO-K1 GR-EFC translocation, beta-gal luminescence, 2 h
Chain of Glucocorticoid receptor (Homo sapiens) (P04150 whole entry, looked up, the tested form may be a part): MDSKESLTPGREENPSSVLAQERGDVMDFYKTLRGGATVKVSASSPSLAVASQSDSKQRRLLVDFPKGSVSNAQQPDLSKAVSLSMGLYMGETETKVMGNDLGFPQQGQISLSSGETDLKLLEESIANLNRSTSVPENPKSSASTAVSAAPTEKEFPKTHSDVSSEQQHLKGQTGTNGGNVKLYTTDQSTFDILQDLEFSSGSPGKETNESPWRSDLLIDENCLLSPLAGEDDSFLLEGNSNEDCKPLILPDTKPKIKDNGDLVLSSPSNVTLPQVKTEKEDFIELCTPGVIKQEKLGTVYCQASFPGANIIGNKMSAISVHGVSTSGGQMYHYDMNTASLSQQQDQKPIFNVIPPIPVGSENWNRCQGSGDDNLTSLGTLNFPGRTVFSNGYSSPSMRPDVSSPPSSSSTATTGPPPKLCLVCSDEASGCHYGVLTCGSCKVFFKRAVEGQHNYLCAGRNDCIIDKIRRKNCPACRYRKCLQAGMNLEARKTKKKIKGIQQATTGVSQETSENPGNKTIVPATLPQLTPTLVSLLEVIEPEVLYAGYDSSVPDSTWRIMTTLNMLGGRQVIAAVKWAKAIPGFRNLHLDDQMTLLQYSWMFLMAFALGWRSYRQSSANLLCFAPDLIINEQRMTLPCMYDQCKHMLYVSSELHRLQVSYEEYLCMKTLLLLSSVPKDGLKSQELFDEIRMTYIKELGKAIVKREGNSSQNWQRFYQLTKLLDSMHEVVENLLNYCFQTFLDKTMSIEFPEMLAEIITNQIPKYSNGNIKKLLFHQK
How it was run: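 Translocation of GR-ED fusion to nuclear EA restores b-gal, read by luminescence after 1 h room-temperature detection. Engineered CHO-K1 biosensor cells, 1,000/well, exposed 2 h at 37 C to titrations up to 46 uM final.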

[6] = target: Mitogen-activated protein kinase 10 (Mus musculus) (UniProt Q61831); experiment: JNK3 AlphaScreen Assay (AID 530); settings: JNK3 lysate, c-Jun phosphorylation; series mostly up to 57.1 µM;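 also: kinase came from lysate of stimulated human HepG2 cells; signal reports phosphorylation of biotinylated GST-cJun 1-79 at Ser73 with 10 µM ATP; % is scaled to controls: 0 for no effect and ±100 for the full control effect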
How it was run: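 qHTS titrations with 15 min compound pre-incubation before adding ATP (10 uM final). Read-out: AlphaScreen of Ser73-phosphorylated biotin-GST-cJun using HepG2 lysate JNK3 activated by IL-1β and TNFα.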

[7] = target: 3',5'-cyclic-AMP phosphodiesterase 4B (Homo sapiens) (UniProt Q07343); experiment: qHTS Assay for Inhibitors of PDE-IV (AID 607; active = well fitted activation curve with a large enough effect in the main read-out, with a control signal flat, not every such curve was filed as active; also: % of control where 0% means no effect); settings: HEK293 ACTOne CNG channel cells, membrane potential fluorescence; series mostly up to 22.9 µM
Chain of 3',5'-cyclic-AMP phosphodiesterase 4B (Homo sapiens) (Q07343 whole entry, looked up): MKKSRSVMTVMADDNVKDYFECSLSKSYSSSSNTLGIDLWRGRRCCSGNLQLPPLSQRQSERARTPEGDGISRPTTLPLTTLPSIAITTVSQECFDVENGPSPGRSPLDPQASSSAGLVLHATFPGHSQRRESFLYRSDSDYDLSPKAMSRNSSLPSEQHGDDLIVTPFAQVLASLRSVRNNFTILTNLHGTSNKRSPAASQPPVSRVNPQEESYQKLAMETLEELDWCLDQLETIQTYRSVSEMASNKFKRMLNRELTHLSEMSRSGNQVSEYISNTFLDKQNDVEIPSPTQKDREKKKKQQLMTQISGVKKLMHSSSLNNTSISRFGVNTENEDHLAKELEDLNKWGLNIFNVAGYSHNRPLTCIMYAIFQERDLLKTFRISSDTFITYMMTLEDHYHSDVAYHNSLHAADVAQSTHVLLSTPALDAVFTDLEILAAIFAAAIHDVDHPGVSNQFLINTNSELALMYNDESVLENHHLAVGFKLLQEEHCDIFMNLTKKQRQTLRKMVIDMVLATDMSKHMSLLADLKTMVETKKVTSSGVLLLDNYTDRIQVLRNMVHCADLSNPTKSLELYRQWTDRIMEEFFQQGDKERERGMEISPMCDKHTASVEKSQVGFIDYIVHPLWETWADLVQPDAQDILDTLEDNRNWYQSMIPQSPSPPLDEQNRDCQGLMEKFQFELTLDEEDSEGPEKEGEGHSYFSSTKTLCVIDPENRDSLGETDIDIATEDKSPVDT
How it was run: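 ACTOne HEK293 cells carry a modified cAMP-gated CNG channel and express endogenous PDE4; plated 1000 cells/well, compounds up to 22.9 uM final. Membrane-potential dye fluorescence (ex 535/em 590) was read; parental cells received 10 uM forskolin + 100 uM RO 20-1724.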

[8] = qHTS Assay for Lipid Storage Modulators (AID 1519; calls by dose curve); settings: Drosophila S3 cells, BODIPY lipid droplet/cell ratio, laser cytometry, cells loaded with oleic acid
How it was run: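 Cells seeded at 5,000 per well were treated with compounds over a concentration series and loaded with oleic acid (400 uM, as added). Lipid droplet fluorescence (488 nm excitation, 500-530 nm channel) was read by laser-scanning cytometry and normalized to 20 uM Triacsin C.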

[9] = target: Glucocorticoid receptor (Homo sapiens) (UniProt P04150); experiment: GR-GFP Redistribution (AID 450;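 active = compounds whose dose series gives a full or clear partial fitted curve of increased nuclear translocation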; also: potency is read from the fitted curve at half-maximal effect); settings: U2OS GR-GFP nuclear translocation, laser cytometry, 2 h
[10] = target: Cytochrome P450 1A2 (Homo sapiens) (UniProt P05177); experiment: p450-cyp1a2 (AID 410; calls by dose curve; also: potency is read from the fitted curve at half-maximal effect;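 as to activity change, negative = inhibition: -100% = full effect of reference inhibitor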); settings: recombinant CYP1A2, luciferin-ME demethylation, luminescence; series mostly up to 57 µM
Chain of Cytochrome P450 1A2 (Homo sapiens) (P05177 whole entry, looked up): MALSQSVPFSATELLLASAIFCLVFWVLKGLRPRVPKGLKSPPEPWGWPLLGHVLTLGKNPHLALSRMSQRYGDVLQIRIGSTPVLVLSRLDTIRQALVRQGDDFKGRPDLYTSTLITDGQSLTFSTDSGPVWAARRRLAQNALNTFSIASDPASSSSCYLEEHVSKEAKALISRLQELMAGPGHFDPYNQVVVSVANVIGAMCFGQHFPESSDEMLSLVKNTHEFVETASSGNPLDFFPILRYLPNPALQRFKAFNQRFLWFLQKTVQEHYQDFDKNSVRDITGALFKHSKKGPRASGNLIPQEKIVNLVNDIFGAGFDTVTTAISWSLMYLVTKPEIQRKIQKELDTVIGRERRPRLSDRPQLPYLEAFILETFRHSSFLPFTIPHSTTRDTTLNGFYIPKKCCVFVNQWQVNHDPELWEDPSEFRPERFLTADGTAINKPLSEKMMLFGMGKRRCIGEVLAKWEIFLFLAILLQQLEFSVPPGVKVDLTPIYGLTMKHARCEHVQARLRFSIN
How it was run: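 O-Demethylation of luciferin 6' methyl ether by human CYP1A2 is monitored as luciferase luminescence. Substrate sits at Km (100uM); enzyme is 20nM. Values are scaled to 57 uM furafylline as maximal inhibition.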

[11] = target: ATP-dependent 6-phosphofructokinase (Trypanosoma brucei brucei) (UniProt O15648); experiment: qHTS Assay to Find Inhibitors of T. brucei phosphofructokinase: hit validation (AID 492961; active = well fitted curve in the direction sought with a large enough effect; an effect the other way counts as inactive or inconclusive); settings: T. brucei PFK, ADP-Glo luminescence; series mostly up to 24.3 µM
Chain of ATP-dependent 6-phosphofructokinase (Trypanosoma brucei brucei) (O15648 whole entry, looked up): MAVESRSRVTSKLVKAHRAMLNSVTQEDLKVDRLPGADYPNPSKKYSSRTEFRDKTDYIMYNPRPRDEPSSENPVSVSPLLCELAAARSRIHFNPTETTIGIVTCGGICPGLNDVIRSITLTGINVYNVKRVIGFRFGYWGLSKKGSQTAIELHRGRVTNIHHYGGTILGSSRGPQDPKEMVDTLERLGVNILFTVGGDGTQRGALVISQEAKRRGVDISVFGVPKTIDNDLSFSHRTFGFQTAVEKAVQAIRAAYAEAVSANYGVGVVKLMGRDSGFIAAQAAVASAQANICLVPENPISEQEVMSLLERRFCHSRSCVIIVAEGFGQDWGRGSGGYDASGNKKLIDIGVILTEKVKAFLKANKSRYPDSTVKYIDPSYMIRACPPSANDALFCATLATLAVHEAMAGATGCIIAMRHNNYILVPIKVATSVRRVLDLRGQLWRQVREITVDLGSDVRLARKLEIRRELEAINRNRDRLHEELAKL
How it was run: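 ADP-Glo luminescence read-out of ADP formed by 1.25 nM PFK from 0.1 mM ATP and 0.5 mM F6P (TEA pH 8.0, 45 min, RT). Compounds titrated; activity normalized to no-enzyme and full-enzyme controls.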

[12] = target: Ubiquitin carboxyl-terminal hydrolase 1 (Homo sapiens) (UniProt O94782); experiment: Inhibitors of USP1/UAF1: Pilot qHTS (AID 504865; active = well fitted curve in the direction sought with a large enough effect; an effect the other way counts as inactive or inconclusive;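 also: rhodamine fluorescence freed from ubiquitin-rhodamine substrate followed over time; top concentration of the series differs between compounds; % is scaled to controls: 0 for no effect and ±100 for the full control effect; nearly all actives have a fitted effect of over 35% in size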); settings: purified USP1/UAF1, Ub-rhodamine cleavage fluorescence; series mostly up to 54.9 µM
Chain of Ubiquitin carboxyl-terminal hydrolase 1 (Homo sapiens) (O94782 whole entry, looked up): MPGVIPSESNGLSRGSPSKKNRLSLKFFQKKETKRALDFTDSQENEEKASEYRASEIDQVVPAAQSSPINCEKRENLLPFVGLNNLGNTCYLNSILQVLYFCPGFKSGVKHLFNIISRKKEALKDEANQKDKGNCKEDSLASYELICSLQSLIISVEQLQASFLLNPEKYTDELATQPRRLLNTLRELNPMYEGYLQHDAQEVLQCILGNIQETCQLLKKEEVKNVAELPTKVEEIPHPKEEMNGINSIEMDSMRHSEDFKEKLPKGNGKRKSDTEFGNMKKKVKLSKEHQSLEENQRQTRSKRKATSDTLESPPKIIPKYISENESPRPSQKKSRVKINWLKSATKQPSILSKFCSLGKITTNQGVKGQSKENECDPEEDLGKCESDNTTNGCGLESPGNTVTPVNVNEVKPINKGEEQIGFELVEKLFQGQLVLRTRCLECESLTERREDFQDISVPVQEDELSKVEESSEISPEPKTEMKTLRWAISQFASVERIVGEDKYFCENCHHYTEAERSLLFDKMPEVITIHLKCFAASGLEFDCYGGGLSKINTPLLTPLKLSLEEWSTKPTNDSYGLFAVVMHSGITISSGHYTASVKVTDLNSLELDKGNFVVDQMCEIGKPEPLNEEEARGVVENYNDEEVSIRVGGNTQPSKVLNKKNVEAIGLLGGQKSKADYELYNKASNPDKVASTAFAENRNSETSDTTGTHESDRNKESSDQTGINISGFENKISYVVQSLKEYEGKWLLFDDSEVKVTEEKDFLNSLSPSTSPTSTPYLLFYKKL
How it was run: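 Deubiquitinase activity followed as kinetic rhodamine fluorescence release from 150 nM Ub-Rho. 1 nM USP1/UAF1 with compound, after 15 min room-temperature preincubation, in HEPES pH 7.8 buffer containing TCEP, EDTA, BSA and Tween-20.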

[13] = target: Luciferin 4-monooxygenase (Photinus pyralis) (UniProt P08659); experiment: Biochemical firefly luciferase enzyme assay for NPC (AID 624030; active = well fitted curve in the direction sought with a large enough effect; an effect the other way counts as inactive or inconclusive;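 also: purified P. pyralis luciferase at 10 nM with luciferin and ATP substrate; 0% = DMSO and -100% = full luciferase inhibition by PTC124 control; nearly all actives have a fitted effect of over 70% in size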); settings: purified P. pyralis luciferase, luminescence, 5 min; series mostly up to 58.6 µM
Chain of Luciferin 4-monooxygenase (Photinus pyralis) (P08659 whole entry, looked up): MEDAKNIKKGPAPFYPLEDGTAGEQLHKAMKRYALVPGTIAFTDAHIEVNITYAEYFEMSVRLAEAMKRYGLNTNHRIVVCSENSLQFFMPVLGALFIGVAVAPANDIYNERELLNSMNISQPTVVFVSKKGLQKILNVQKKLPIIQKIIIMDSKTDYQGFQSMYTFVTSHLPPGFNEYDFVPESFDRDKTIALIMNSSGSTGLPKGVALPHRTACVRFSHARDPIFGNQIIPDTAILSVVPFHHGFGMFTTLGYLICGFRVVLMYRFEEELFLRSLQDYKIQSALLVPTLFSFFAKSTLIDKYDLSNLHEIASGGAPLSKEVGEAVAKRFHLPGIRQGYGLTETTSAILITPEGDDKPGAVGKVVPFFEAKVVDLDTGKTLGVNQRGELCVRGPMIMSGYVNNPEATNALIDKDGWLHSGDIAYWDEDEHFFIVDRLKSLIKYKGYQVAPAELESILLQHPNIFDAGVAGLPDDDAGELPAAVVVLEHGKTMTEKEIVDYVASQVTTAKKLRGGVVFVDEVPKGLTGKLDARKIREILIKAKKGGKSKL
How it was run: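 Direct inhibition of firefly luciferase enzyme (10 nM final, 50 mM Tris Acetate) assessed by luminescence within 5 minutes. Percent activity scaled between DMSO and PTC124 positive control, with concentration-effect curves classified by fit quality and response.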

[14] = qHTS profiling for inhibitors of Plasmodium falciparum proliferation (AID 504749; active = well fitted curve in the direction sought with a large enough effect; an effect the other way counts as inactive or inconclusive;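 also: 0% = DMSO vehicle and full inhibition = artemisinin control; nearly all actives have a fitted effect of over 60% in size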); settings: P. falciparum in erythrocytes, SYBR Green DNA, 72 h, at 12.8 µM (top of the series)
How it was run: (§1)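 SYBR Green fluorescence of parasite DNA, read after lysis and overnight dark incubation, measured growth over 72 h in erythrocyte culture at 0.3% parasitemia and 2.5% hematocrit. Data normalised to DMSO and 0.29 uM artemisinin, with plate-drift correction.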

AS120 = experiment: as above; settings: P. falciparum in erythrocytes, SYBR Green DNA, 72 h; series mostly up to 28.7 µM
How it was run: as §1

CP250 = experiment: as above; settings: P. falciparum in erythrocytes, SYBR Green DNA, 72 h; series mostly up to 12.8 µM
How it was run: as §1

[15] = at 7.69 µM (top of the series) unless noted
[16] = measured here: cell count channel max response
[17] = measured here: lipid channel max response

CS(=O)(=O)N1CCC[C@@]2(CCN(Cc3ccc(C#N)cc3)C2)C1
inactive: Potency [1] > 11.4 µM | activity change, negative = inhibition [2] 10.7% | activity change, negative = inhibition [3, 15] -5.85% | activity, negative = inhibition [4, 15] -6.21% | Potency [5] > 46 µM | Potency [6] | Potency [7] | activity change, negative = inhibition ([8]; at 57.5 µM (top of the series)) 1.64%
-0.755%: max response [8, 17]
-0.832%: max response [8, 16]

Cc1cccc(CNc2ccnc(-c3cccc(NS(C)(=O)=O)c3)n2)c1
inactive: Potency [1] > 11.4 µM | activity change, negative = inhibition [2] -18.5% | activity change, negative = inhibition [3, 15] 9.66% | Potency [9] > 46 µM | Potency [5] > 46 µM | Potency [6] | Potency [7] | activity change, negative = inhibition ([8]; at 57.5 µM (top of the series)) 8.1%
-1.23%: max response [8, 17]
4.58%: max response [8, 16]

CC[C@@]12CCCN3CCc4c(n(c5ccccc45)C(=O)C1)[C@H]32
-14%: max response [8, 17]
active: Potency [10] 10 µM
inactive: Potency [1] > 11.4 µM | activity change, negative = inhibition [10] -9.8% [at 2.29 µM] | activity change, negative = inhibition ([3]; at 7.69 µM (top of the series)) -5.89% | activity change, negative = inhibition ([3]; at 17.2 µM (top of the series)) -3.8% | activity, negative = inhibition ([4]; at 7.69 µM (top of the series)) 8.55% | activity, negative = inhibition ([4]; at 17.2 µM (top of the series)) 14.6% | Potency [6] | Potency [7] | activity change, negative = inhibition ([8]; at 25.7 µM (top of the series)) -0.21% | outcome [11] | Potency [12] | outcome [13] | activity, negative = inhibition ([14]; parasite line A) 14.8% | activity, negative = inhibition ([14]; parasite line B) -2.22% | Potency (AS120) | Potency (CP250)
-16.7%: max response [8, 16]

COCCn1c(=O)c(-c2ccc(F)cc2)nc2cnc(Oc3ccc(OC)cc3)nc21
inactive: Potency [1] > 11.4 µM | activity change, negative = inhibition [2] -14.8% | activity change, negative = inhibition [3, 15] 0.536% | activity, negative = inhibition [4, 15] -13.7% | Potency [9] > 9.22 µM | Potency [5] > 46 µM | Potency [6] | activity change, negative = inhibition ([8]; at 57.5 µM (top of the series)) -18.7%
-18.1%: max response [8, 16]
-27.4%: max response [8, 17]

Cc1cccc(CNc2cc(-c3cccc(NS(C)(=O)=O)c3)ncn2)c1
inactive: Potency [1] > 11.4 µM | activity change, negative = inhibition [3, 15] 20% | activity, negative = inhibition [4, 15] -17.8% | Potency [9] > 46 µM | Potency [5] > 46 µM | Potency [6] | Potency [7] | activity change, negative = inhibition ([8]; at 57.5 µM (top of the series)) -2.47% | Potency [12]
active: Potency [10] 10 µM
-3.18%: max response [8, 16]
-3.48%: max response [8, 17]

COc1ccccc1CNc1ncncc1-c1ccc(N(C)C)cc1
-7.14%: max response [8, 17]
inactive: Potency [1] > 11.4 µM | activity change, negative = inhibition [2] -14.4% | activity change, negative = inhibition [3, 15] -2.91% | activity, negative = inhibition [4, 15] -7.61% | Potency [9] > 46 µM | Potency [5] > 46 µM | activity change, negative = inhibition ([8]; at 57.5 µM (top of the series)) 7.79%
-12.6%: max response [8, 16]

O=C(c1cnccn1)N1CCC2(CCN(Cc3ccncc3)CC2)CC1
inactive: Potency [1] > 11.4 µM | activity change, negative = inhibition [2] -11.5% | activity change, negative = inhibition [3, 15] -19.7% | activity, negative = inhibition [4, 15] -8.42% | Potency [5] > 46 µM | Potency [6] | Potency [7] | activity change, negative = inhibition ([8]; at 57.5 µM (top of the series)) 3.75%
2.59%: max response [8, 16]
8.61%: max response [8, 17]
